Screening results: PubChem BioAssay, National Center for Advancing Translational Sciences (NCATS)
In the library only some 7.6% were active in any assay of this set; here they are far more common.
Giardia kill = Giardia lamblia killing | Giardia lamblia trophozoite viability | activity change, % at 7.66 µM, hits read low | 0.15% of 340,000 active; in the data active = activity change below about -80%; inconclusive = between about -30% and that limit;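 note: parasites exposed to compound for two days anaerobically before the ATP read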
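Compounds were tested on trophozoites seeded at 100 cells/well and held 48 hrs at 37 deg C anaerobically. An ATP-based luminescent kit measured the remaining live cells.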
BRCA1 expr act = increases BRCA1 expression. MCF7-BRCA1-FFLuc reporter, luminescence, 48 h; response scale: scaled: vehicle 0%, 10 µM genistein 100%. Potency, µM (series often up to 46.1 µM), actives largely listed as activators. 1.1% of 380,000 active. AID 624202; note: nearly all actives have a fitted effect of over 80% in size
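Activators of BRCA1 expression were detected as increased firefly luciferase luminescence in engineered MCF7 cells after 48 h compound incubation. Signals were scaled to genistein 10 microM as full activation.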
ELG1 DNA repair = blocks ELG1-dependent DNA repair in HEK293T cells | Potency, µM (top dose mostly 46.1 µM), most hits filed as inhibitors | HEK293T ELG1-luciferase reporter, luminescence, 16 h; DNA damage induced by 5-fluorouridine | 2.3% of 330,000 active; note: nearly all actives have a fitted effect of over 55% in size
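In this reporter screen, reduction of luminescence relative to DMSO vehicle indicated activity. Compounds and 5-fluorouridine were added together to 2,000 cells per well, incubated for 16 hr at 37 °C, then developed with ONE-Glo.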
VP16 counter = Gal4-VP16 reporter inhibition counter-screen; Drosophila S2 Gal4-VP16 UAS-luciferase, luminescence, 20 h; Potency, µM (series often up to 53.6 µM), hits mostly inhibitors; 3.5% of 310,000 active; AID 2546;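 note: Gal4-VP16 expression switched on by copper sulfate through the metallothionein promoter; nearly all actives have a fitted effect of over 50% in size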
p53 reactivator = mutant p53 re-activation in reporter cells; Potency, µM (titrated, usually from 92.2 µM), hits mostly activators; 0.063% of 320,000 active; H1299 p53-A138V BP100-luciferase reporter, luminescence, 24 h; note: nearly all actives have a fitted effect of over 45% in size
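p53-null H1299 cells stably carrying temperature-sensitive p53-A138V and a BP100-luciferase reporter were pinned with compounds (4-point, 1:5 series) and held 24 hrs at 37 deg C. Luminescence was read 10 min after detection reagent.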
RORgamma inh = ROR gamma (mouse) transcription inhibition; 5.4% of 310,000 active; P51450; AID 2551; Potency, µM (titrated, usually from 53.6 µM), most hits filed as inhibitors; Drosophila S2 Gal4-RORgamma UAS-luciferase reporter, 20 h; note: nearly all actives have a fitted effect of over 60% in size
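Using a luciferase readout, inhibitors were identified by reduced reporter activity in Drosophila cells coexpressing a copper-inducible Gal4–ROR gamma fusion and UAS-driven Photinus luciferase, incubated 20 hr after 700 uM copper sulfate.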
Numbers stand for hits; n = inactive; u = inconclusive; x = no result given; [ ] = remark or other dose. Unless noted, calls come from the whole dose curve; as a rule, active = well fitted curve in the direction sought with a large enough effect; inconclusive = small, poorly fitted or top-dose-only effect, or another doubt; inactive = no such curve, though single readings can be large; an effect the other way counts as inactive or inconclusive.

SMILES	Giardia kill	BRCA1 expr act	ELG1 DNA repair	VP16 counter	p53 reactivator	RORgamma inh
Brc1cc2c(cc1Br)OCCOCCOCCOCCO2	n	n	n	n	n	n
CC(Oc1cccc(Br)c1)C(=O)NNC(=O)c1ccccn1 (configuration not stated)	n	n	u	x	u	x
Cn1nc(-c2cccnc2)nc2c(=O)n(C)c(=O)nc1-2	-86	n	x	x	x	x
CCCCOc1ccc(/C=N/NC(=S)Nc2cc(C)ccc2C)cc1	n	n[1.84 µM]	n	5µM	n	6.3µM
O=C(NN=C1CCCCCCC1)c1ccccn1	n	n	u	n	u	n
C/C(CCc1ccccc1)=N\NC(=O)c1ccccc1[N+](=O)[O-]	n	n	n	n	n	n
Cc1ccc(O)c(Nc2ncnc3ccc([N+](=O)[O-])cc23)c1	n	n	13µM	n	n	u
COc1ccc(NC(=O)c2nc[nH]c2C(=O)Nc2ccccc2C)cc1	n	n	n	8.9µM	n	3.2µM
COC(=O)c1ccc2nc(-c3ccc(F)cc3)c(Cc3ccc(OC)cc3C)n2c1	x	n	x	x	x	x
